From PubChem BioAssay AID652054 (National Center for Advancing Translational Sciences (NCATS), 2013) come the findings set out here.

Each structure is given as a SMILES string. About 9,100 (2.5%) of roughly 360,000 compounds were called active. Another 4% or so got no clear call; they are omitted. What follows is part of a selection rich in actives, with near analogues and random picks from the rest. Values without a mark were called inactive. Rule as the data show it: active = max response below about -50%; inconclusive = no clear call, values can overlap the other calls; inactive = above that.
% is scaled to controls: 0 for no effect and ±100 for the full control effect.

D(3) dopamine receptor (Homo sapiens), sequence (P35462 whole entry, looked up): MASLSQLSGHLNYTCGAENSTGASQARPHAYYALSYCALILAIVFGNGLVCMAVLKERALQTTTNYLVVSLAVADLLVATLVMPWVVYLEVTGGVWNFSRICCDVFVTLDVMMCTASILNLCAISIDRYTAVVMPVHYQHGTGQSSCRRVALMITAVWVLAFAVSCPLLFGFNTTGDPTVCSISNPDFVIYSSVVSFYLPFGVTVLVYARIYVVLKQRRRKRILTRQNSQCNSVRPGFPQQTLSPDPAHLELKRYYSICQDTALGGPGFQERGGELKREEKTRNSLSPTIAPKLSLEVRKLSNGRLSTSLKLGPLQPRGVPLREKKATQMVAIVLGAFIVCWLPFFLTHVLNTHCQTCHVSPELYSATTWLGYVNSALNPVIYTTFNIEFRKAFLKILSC

This experiment has as its target D(3) dopamine receptor (Homo sapiens) (UniProt P35462). Description: qHTS of D3 Dopamine Receptor Antagonist: qHTS. The conditions noted are these: D3R cells, DiscoveRx beta-arrestin luminescence, antagonist mode; hits give low values. The method in brief: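 Cells plated overnight at 1500 cells/well, then exposed to library compounds with dopamine controls for 90 minutes at 37 degrees C. DiscoveRx reagent added for 30–60 minutes at room temperature; luminescence read, quantitative HTS format.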
(In qHTS, concentration-response curves come from the screen itself.)
Regarding `CN(Cc1ccccc1F)c1cc2c(c3c1ccn3C)C1CCC2O1` (centres undefined), the max response, negative = inhibition is -29.6%.

Consider `O=C(CNC(=O)c1ccc2ccccc2c1)Nc1ncccc1O`, for which the max response, negative = inhibition is 8.18%. On to `COc1ccc(NC(=O)C2CCC(CNC(=O)[C@@H]3Cc4ccccc4CN3)CC2)cc1` (some centres undefined), for which the max response, negative = inhibition is -8.86%.

Take `CC(=O)N1CCN(CC(C)(C)NS(=O)(=O)c2ccc(C)cc2)CC1`: the max response, negative = inhibition is 0.902%. Under `CSc1ncnc2c1ncn2CCCNCC(C)c1ccccc1` (centres undefined) stands 1.7%; under `CCOC(=O)c1c(S(=O)(=O)Nc2ccc(CN3CCC(C)CC3)cc2)c(C)n(C)c1C`, -51% (active).

Regarding `C=CCNC(=S)N1CCc2[nH]c3ccccc3c2C1`, the max response, negative = inhibition is -14.7%.

Regarding `CCc1nc2ccc(C(=O)N(C)Cc3ccco3)cn2c1N(C)C(=O)Cc1ccccc1`, the max response, negative = inhibition is 3.24%. Regarding `CC(Nc1nc(N2CCN(CCO)CC2)nc2ccccc12)c1ccccc1` (centres undefined), the max response, negative = inhibition was 0%. Under `Cc1ccc(CN2CCN(c3ncccn3)CC2)c(C)c1` stands -14.2%; under `CCOC(=O)N1CCN(C(=O)C2CCN(Cc3ccc(OC)cc3OC)CC2)CC1`, 0.368%; under `CCOC(=O)c1cc2cc(OC)ccc2n1C1CCN(C)CC1`, -92.9% (active).

Consider `CCOC(=O)c1cc(-c2sc(NC(=O)c3ccccc3)nc2C)n(-c2ccc(Br)cc2)n1`, for which the max response, negative = inhibition is 24%.

`CCN(C(=O)Nc1cccc2ccccc12)c1ccccc1`: the max response, negative = inhibition was -20.4%. Regarding `CC1CC(NC(=S)N(C)C)CC(C)(C)C1` (centres undefined), the max response, negative = inhibition is -2.04%. For the compound `COc1ccc(-n2c(-c3ccc(Cl)cc3)n[nH]c2=S)c(OC)c1`, the max response, negative = inhibition was 15.8%.

`COC(=O)C1=C(C)NC2=C(C(=O)c3ccccc32)C1c1ccc(-c2ccc(C(=O)O)cc2)o1` (centres undefined): the max response, negative = inhibition is -75.7% (active). Under `CCC(=O)Nc1sc(C(=O)Nc2ccccc2)c(C)c1C(=O)OC` stands 31.4%; under `CC1(C(=O)Nc2ccccc2Br)CCN1C(=O)CC1CC1` (centres undefined), 27.1%; under `CCN(CC)C(=O)C1=C(C)N(Cc2ccc(OC)cc2)C(=O)C(CC(=O)NCCCCc2ccccc2)C1` (centres undefined), 17.3%. Turning to `CCN(CC)CCC(c1cc(OC)c(OC)c(OC)c1)c1c(OC)cc(OC)c2c(-c3ccccc3)cc(=O)oc12` (centres undefined), the max response, negative = inhibition was 15.7%.

On to `O=c1c2ccccc2ncn1CCCCOc1ccccc1F`, for which the max response, negative = inhibition is -15.9%.

Regarding `Cc1cccc(C)c1-n1nnnc1C1(C)CCC(=O)N1CCOc1ccccc1` (centres undefined), the max response, negative = inhibition was 8.1%. In the case of `CCCCNC(=O)C[C@@H]1C[C@@]2(C(=O)OCC)CCC=C2N(Cc2ccco2)C1=O`, the max response, negative = inhibition was -17.5%.
